Screening data as filed in PubChem BioAssay.
In the library only some 0.56% were active in any assay of this set; here they are far more common.
Vif imaging – inhibitors of HIV Vif. HEK293T cells, Vif self-association by quenched fluorescence, imaging, 24 h. inhibition, % at 7.49 µM. actives 0.35% (n = 340,000). AID 602346; in the data active = inhibition above about 50%, passing the limit was not always enough; inconclusive = no clear call, values can overlap the other calls; inactive = below about 31%
PvdQ inh – P. aeruginosa PvdQ acylase inhibition | purified PvdQ acylase, fluorescence plate reader | inhibition, % at 10 µM | actives 0.063% (n = 340,000) | AID 488965; in the data active = inhibition above about 30%, passing the limit was not always enough; inconclusive = no clear call, values can overlap the other calls;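 note: 0% = vehicle neutral wells and 100% = reference inhibitor wells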
PDI inh – PDI (human) enzyme inhibition. AID 588391. actives 0.052% (n = 350,000). PDI insulin aggregation turbidity, A650, 90 min. inhibition, % at 10 µM;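 active = mean inhibition across replicates of 30% or more, whatever share of single replicates reach that level; inconclusive = mean inhibition below 30% while every single replicate reaches 30%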
ERp5 inh – inhibitors of human ERp5. inhibition, % at 9.99 µM. Q15084. actives 0.05% (n = 350,000). ERp5 insulin aggregation, absorbance 650 nm, 90 min;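 active = mean replicate inhibition above about 25%, with every replicate also reaching it, limit read from the data, passing the limit was not always enough; inconclusive = only one of those two criteria met; inactive = neither criterion met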
Target sequence (Q15084 whole entry, looked up): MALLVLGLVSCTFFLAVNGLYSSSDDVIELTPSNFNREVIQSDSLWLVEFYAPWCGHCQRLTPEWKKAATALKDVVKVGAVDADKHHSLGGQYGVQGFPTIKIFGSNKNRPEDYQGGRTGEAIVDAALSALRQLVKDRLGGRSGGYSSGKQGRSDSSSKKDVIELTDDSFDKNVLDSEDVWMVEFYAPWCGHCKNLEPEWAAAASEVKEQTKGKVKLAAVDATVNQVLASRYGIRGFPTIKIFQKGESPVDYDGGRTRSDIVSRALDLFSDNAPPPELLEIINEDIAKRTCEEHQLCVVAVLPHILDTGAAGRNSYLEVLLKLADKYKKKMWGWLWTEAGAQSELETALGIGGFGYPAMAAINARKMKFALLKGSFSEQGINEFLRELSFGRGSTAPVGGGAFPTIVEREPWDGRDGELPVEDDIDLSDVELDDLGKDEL
Glyco luc inh – blocks N-linked glycosylation in D54 reporter cells. D54 ERlucT glycosylation luciferase reporter, 24 h; percent of 100 nM tunicamycin response. reporter increase, % at 12.5 µM. actives 0.23% (n = 360,000). AID 588692;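 active = mean luciferase reporter signal, scaled so untreated is 0 and the glycosylation-blocking control 100, at or above a set limit in every replicate; inconclusive = mean reaches the limit but not every replicate does; inactive = mean below the limit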;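 note: luciferase carries N-glycosylation sites so blocking glycosylation raises the light; 0% = median of neutral control wells and 100% = median of 100 nM tunicamycin wells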
An asterisk follows results filed as active; ? = inconclusive; nt = not tested or not shown.

SMILES	Vif imaging	PvdQ inh	PDI inh	ERp5 inh	Glyco luc inh
Cn1nc(C(F)(F)F)c(/C=N/OC(=O)c2ccccc2Cl)c1SCc1ccccc1Cl	5	-10	9	nt	58*
COCCN(C(=O)CCl)C(C(=O)NC1CCCCC1)c1ccccc1C (stereo not drawn)	-2	-2	-2	-2	30*
COc1ccc(CCN2C(=O)c3cccnc3C2=O)cc1OC	56*	0	-4	nt	1
O=S(=O)(Nc1ccc(C(O)(C(F)(F)F)C(F)(F)F)cc1)c1ccc(Cl)c2nonc12	nt	nt	34*	nt	18
COc1ccc(C(=O)Nc2ccc(N3CCN(C(=O)C(C)C)CC3)cc2)cc1[N+](=O)[O-]	64*	-4	1	nt	0
CC(=O)Nc1ccc(-c2ccnc3c2CC(C)(C(=O)NCc2ccncc2)O3)cc1 (stereo not drawn)	-1	nt	-4	-2	0
COc1cccc(CC(=O)NNC(=O)CN(C)S(=O)(=O)c2ccc(C)cc2)c1	nt	-9	5	27*	-1
Cc1cccc(N2CCN(C(=O)c3cc4ccccc4oc3=O)CC2)c1C	68*	17	nt	-3	2
COc1ccc(C(=O)/C=C\c2ccc(NC(=O)c3cccs3)cc2)cc1	3	-9	-2	nt	48*
COc1ccc(NS(=O)(=O)c2ccc(N3CCOCC3)c(NC(=O)C(C)C)c2)cc1	-3	-5	5	0	3
COCCN1C=C(C(=O)OC)C(c2ccccc2Cl)C(C(=O)OC)=C1	7	-6	1	5	4
CN1CCN(C(=O)c2ccc3c(c2)NC(=O)C(C)(C)O3)CC1	-3	-2	-6	nt	3
COc1cc(/C=N/N2C(=O)CSC2=S)ccc1O	1	-9	-1	nt	1
CCOCCCNC(=O)C(NC(=O)Cc1cccs1)c1ccc(C)cc1 (stereo not drawn)	3	11	-8	-11	0
Cc1ccc(CNCCCSc2ncccn2)cc1	60*	-16	-3	2	0
COCC(=O)N(C)C[C@@H]1Oc2cc(C#CC(C)(C)O)ccc2S(=O)(=O)N([C@H](C)CO)C[C@@H]1C	nt	nt	nt	61*	nt
Cc1c(C(=O)NCc2cccnc2)sc2ncn(CC(=O)N3CCCCC3C)c(=O)c12 (stereo not drawn)	nt	-20	-4	nt	1
CCNC(=O)CSc1nnc(-c2ccccc2)n1-c1ccc(OCC)cc1	-1	-12	0	nt	-2
CC(=O)NCC(=O)OCC(=O)c1ccc(C)cc1	-4	-11	-2	nt	2
CC[C@]12c3[nH]c4cc(-c5ccco5)ccc4c3CCN1C(=O)[C@@H](CC(=O)NCc1ccc(OC)c(OC)c1)C[C@@H]2C(=O)N1CCN(C(=O)c2ccco2)CC1	nt	-15	38*	0	3
Cn1cccc1CNC1CCCC1	9	-14	-2	0	2
CCCc1cc(=O)oc2cc(OCc3cc(OC)c(OC)c(OC)c3)c(Cl)cc12	106*	-2	-4	nt	1
CCOC(=O)c1c(NC(C)=O)sc2c(OCC(O)CN(CC)CC)c(Br)ccc12 (stereo not drawn)	-11	3	-1	5	7
O=C(Cc1ccccc1)N/N=C/C=C/c1ccccc1[N+](=O)[O-]	-7	nt	-3	1	-2
Cc1nc(S/C(=C/c2ccc(-c3cc(Cl)ccc3C)o2)C(=O)O)n[nH]1	52*	9	0	11	1
SMILES	Vif imaging	PvdQ inh	PDI inh	ERp5 inh	Glyco luc inh
O=C(O)CCc1nc(-c2ccc(Cl)cc2)no1	1	36*	-4	nt	1
O=CNc1ccc2c3c(cccc13)-c1ccccc1-2	56*	-11	-5	4	1
CN=C1S/C(=C\c2ccc(SC)cc2)C(=O)N1C	10	48*	-3	4	-1
CCCNC(=O)CCc1cc(C(C)(C)C)c(O)c(C(C)(C)C)c1	7	4	-37	-3	-2
COc1ccccc1CC(=O)Nc1ccon1	56*	9	4	2	1
Cc1ccccc1-n1c(C)cc(/C=C(\C#N)C(=O)NCC2CCCO2)c1C (stereo not drawn)	-2	5	1	nt	-8
CN(Cc1cnn(C)c1)C(=O)C1CCC(=O)N(C2CCCCCC2)C1 (stereo not drawn)	6	-9	8	4	3
CC[C@]12c3[nH]c4cc(CCC(=O)N(C)C)ccc4c3CCN1C(=O)[C@@H](CC(=O)NC/C=C(\C)CCC=C(C)C)C[C@@H]2C(=O)N1CCN(C(=O)c2ccco2)CC1	6	-16	6	nt	31*
CCn1c(COc2cccc(C)c2)nnc1SCC(=O)NC1CCCC1	7	-7	-5	1	-1
CCOC(=O)CNC(=O)N1CCCC(C(=O)c2ccc3c(c2)OCO3)C1 (stereo not drawn)	-1	-17	-11	-2	-1
COc1ccc(-c2ccc3c(N)c(C(=O)c4ccc(OC)c(OC)c4)sc3n2)cc1	148*	-2	0	nt	6
CCOC(=O)CSc1ccc(C(=O)NCCN2CCOCC2)cc1[N+](=O)[O-]	-10	-14	4	-2	0
CN1C2=CC=CC=CC2=[N+](C)C12C=CC(=[N+]([O-])[O-])C=C2[N+](=O)[O-] (stereo not drawn)	-1	10	2	0	-1
CCN(CC)CCNC(=O)C12CC3CC(CC(C3)C1)C2	-10	1	9	nt	2
CCCc1[nH]c2ccc(C(=O)OC)cc2c1CCC	-5	-8	-3	-5	0
CCN1C(=O)CC(N2CCC(C(=O)OC)CC2)C1=O (stereo not drawn)	-7	-13	3	nt	0
COc1ccc(CCN2C(=O)C=CC2=O)cc1OC	3	-21	1	2	-7
O=C(N/N=C/c1cccs1)c1cc(-c2ccncc2)nc2ccccc12	117*	10	0	nt	13
Cc1ccc(-c2nnn(CC(=O)Nc3ccc(S(=O)(=O)N4CCC(C)CC4)cc3)n2)cc1	-2	-2	0	nt	21
O=[N+]([O-])c1ccc(OCC(O)CNCCNc2nccc(C(F)(F)F)n2)cc1 (stereo not drawn)	-3	-8	7	-7	4
CN1/C(=C/c2cccc[n+]2C)Sc2ccccc21	118*	-3	10	3	15
O=c1c(Br)ccc(Br)cc1Br	168*	-13	11	-9	-20
Cc1ccc(-c2nn3c(C)nnc3c3ccccc23)cc1S(=O)(=O)NC(C)(C)CO	?	-16	-6	-4	39*
COc1cc(Nc2cccc(-c3ccccc3)n2)cc(OC)c1OC	12	nt	-5	-8	3
O=C(c1ccco1)N1C2C=CC(C2)C1(C(F)(F)F)C(F)(F)F (stereo not drawn)	-3	-4	7	nt	2
COc1ccc(-c2nc3c(C(=O)NCCN(C)C)cccc3c3ccccc23)cc1	0	-5	5	3	37*
N#CCC(CNc1ncc(C(F)(F)F)cc1Cl)OC(=O)c1ccc(Cl)cc1 (stereo not drawn)	3	-1	-1	nt	20
O=C(C1CCCN(Cc2ccc3c(c2)OCO3)C1)N1CCCC1 (stereo not drawn)	-5	-2	-12	nt	1
Cc1c(C(=O)C(C)C)n(C)c2ccccc12	59*	2	3	nt	0
COc1ccc(NC(=O)C2(C)Cc3c(-c4cccc(NC(C)=O)c4)ccnc3O2)cn1 (stereo not drawn)	58*	nt	7	-7	25
